RmlC RmlD mix: mixture blocks RmlC and RmlD coupled enzyme activity; RmlC/RmlD coupled enzyme inhibition, 384-well mixture HTS; AID 1532; hit rate 0.39% among 110,000; inhibition, % at 5.5 µM; in the data active = inhibition above about 30%, passing the limit was not always enough; inconclusive = no clear call, values can overlap the other calls
YopH inh: YopH (Yersinia) phosphatase inhibition; fluorescence Ex485/Em525; inhibition, % (test concentration not listed); hit rate 0.16% among 140,000; AID 898; in the data active = inhibition above about 50%
Large screens that a line does not name were inactive. Rows were chosen to be rich in hits. Some 0.44% of all compounds tested hit in one or more screens of this group.

CN1CCc2c(sc3c2C(=O)NC(c2ccco2)N3)C1 (stereo not drawn)	none
O=C(O)c1cn(C2CC2)c2cc(N3CCOCC3)c(F)cc2c1=O	none (no result: RmlC RmlD mix)
Cc1ccc(N(C(=O)Cn2nnc(-c3ccc(F)cc3)n2)C(CC(C)C)C(=O)NCC2CCCO2)cc1 (stereo not drawn)	none
CCn1c(SCC(=O)Nc2ccc(NC(=O)c3ccco3)c(OC)c2)nc2ccccc2c1=O	RmlC RmlD mix 95
CCOC(=O)c1cc2c(=O)n3ccccc3nc2n(CC(C)C)c1=NC(=O)c1ccco1	none
C=CCn1c(=N)c(C(=O)NCCCOC)cc2c(=O)n3cccc(C)c3nc21	RmlC RmlD mix 50
Cc1cc2ccccc2n2c(SCC(=O)Nc3ccc(S(=O)(=O)N4CCC(C)CC4)cc3)nnc12	none (no result: RmlC RmlD mix)
COc1ccc2[nH]c3c(c2c1)CCn1c-3nc2sc(C(=O)Nc3ccccc3)c(C)c2c1=O	none (no result: RmlC RmlD mix)
Cc1ccc(S(=O)(=O)N2CCCC(C(=O)NCc3ccco3)C2)cc1Cl (stereo not drawn)	YopH inh 56
CCCCN(C(=O)NC(=O)C1=C(N2CCOCC2)/C(=C/c2ccccc2)CC1)S(C)(=O)=O	none (no result: RmlC RmlD mix)
CO/C=C\C=C/c1nnn(-c2ccc(Cl)cc2)n1	none (no result: RmlC RmlD mix)
N#Cc1cc2c(=O)n3ccccc3nc2n(CCCN2CCOCC2)c1=O	RmlC RmlD mix 79
O=C1CC(=O)N(CCc2ccccc2)C(=O)N1CCc1ccccc1	none
Cc1nc2c(=O)n(C)c(=O)nc-2n(C)n1	YopH inh 101 (no result: RmlC RmlD mix)
COCCNC(=O)c1c(N)n(CCCn2ccnc2)c2nc3ccccc3nc12	RmlC RmlD mix 124
CCSc1nnc(NC(=O)CSc2nnc(CNC(=O)c3ccc(OC)c(OC)c3)o2)s1	none (no result: RmlC RmlD mix)
CCO/C=C1/C(=O)N(Cc2ccccc2)C(=O)c2ccccc21	YopH inh 101.4 (no result: RmlC RmlD mix)
N[C@@H](C(=O)N[C@@H]1C(=O)N2C(C(=O)O)=C(Cl)CS[C@H]12)c1ccccc1	YopH inh 97
CCC(C)n1c(NC(=O)c2ccccc2)c(C#N)c2nc3ccccc3nc21 (stereo not drawn)	none
Cc1cc(N2CCCc3ccccc32)n2ncnc2n1	none
CCCCNC(=O)c1c(N)n(CCCOC)c2nc3ccccc3nc12	none
CCOC(=O)N1CCC(NC(=O)c2cnn3c(C(F)(F)F)cc(-c4cccc(OC)c4)nc23)CC1	RmlC RmlD mix 121.4 (no result: YopH inh)
COc1cc(-c2nc3cnccn3c2Nc2ccccc2)ccc1O	RmlC RmlD mix 40
O=C(c1cccs1)N1CCN=C1SCc1cccnc1	YopH inh 50
COCCNC(=O)c1c(N)n(CCC(C)C)c2nc3ccccc3nc12	none
CCOC(=O)COc1cc(=O)n(CC)c2ccccc12	YopH inh 52
CC(=O)c1cc2c(cc1NC(=O)C1CC1)OCO2	none
O=S(=O)(NCc1ccco1)c1ccc(Cl)nc1	none (no result: RmlC RmlD mix)
COCCCn1c(=N)c(C(=O)NCC2CCCO2)cc2c(=O)n3ccccc3nc21 (stereo not drawn)	RmlC RmlD mix 69
CCOC(=O)c1cc2c(=O)n3ccccc3nc2n(CCCOC)c1=NC(=O)C(C)(C)C	none
O=C(O)c1cc([N+](=O)[O-])ccc1N1CCC(Cc2ccccc2)CC1	none (no result: RmlC RmlD mix)
CCN(CC)c1ccc(N2C(=O)c3ccccc3C2=O)cc1	none
Cn1nc(C(F)(F)F)cc1C(=O)NC1CCCCCC1	none
CN(C)[C@@H]1CCC[C@@H]1OC(=O)C(c1ccccc1)c1ccccc1	none (no result: RmlC RmlD mix)
O=C(NCCN1CCOCC1)c1cc2c(=O)n3ccccc3nc2n1Cc1ccccc1	RmlC RmlD mix 86
O=C1CSC(=Nc2cc(Cl)ccc2Cl)N1	none
CCNC(=S)NNC(=O)CCn1cc(C)cn1	none (no result: RmlC RmlD mix)
CCC(=O)Oc1ccc2oc(=O)cc(C)c2c1	none (no result: RmlC RmlD mix)
CC(=O)OCC(=O)NCc1ccc2c(c1)OCO2	none
CCOCCCn1c(=NC(C)=O)c(C(=O)OCC)cc2c(=O)n3ccccc3nc21	RmlC RmlD mix 67.1
CCCCNC(=O)c1cc2c(=O)n3cccc(C)c3nc2n(Cc2ccccc2)c1=N	none
O=C(c1ccco1)N1CCN=C1SCc1cccnc1	none
COc1ccc(NC(=O)/C(=C\c2cccnc2)NC(=O)c2cccs2)cc1	none (no result: RmlC RmlD mix)
CCn1cc(C(=O)O)c(=O)c2cc(F)c(N/N=C/c3ccccc3[N+](=O)[O-])cc21	none (no result: RmlC RmlD mix)
Cn1c(=O)c(-c2ccccc2)nn2c3ccccc3nc12	none
O=C(NCc1ccccc1)C1CCCN1S(=O)(=O)c1cccc2cccnc12 (stereo not drawn)	YopH inh 80.2
COc1ccc(C(C)=O)cc1COc1ccc(-n2cnnn2)cc1	none
O=C(O)CCC1OC(=O)C(O)=C1c1ccccc1 (stereo not drawn)	none (no result: YopH inh)
O=C1c2ccccc2C(=O)c2c1cccc2N1CCOCC1	none (no result: RmlC RmlD mix)
CC1(C)CCC23CC[C@]4(C)C(OC2=O)(C3C1)[C@H]1O[C@H]1C1[C@@]2(C)CC[C@@H](O)C(C)(C)C2CC[C@]14C (stereo partly drawn)	none (no result: YopH inh)
CC(C)C(=O)Nc1ccnc(-c2cccnc2)n1	RmlC RmlD mix inconclusive
O=C(NCc1ccco1)C1CCCN(S(=O)(=O)Cc2ccccc2)C1 (stereo not drawn)	none
C=C1[C@@H](OC(C)=O)CC[C@]2(C)[C@@H]1C[C@@H]1C[C@H](OC(C)=O)C(C)=C([C@@H](OC(C)=O)[C@@H]2OC(C)=O)C1(C)C	none (no result: YopH inh)
COc1ccc(NS(=O)(=O)c2cccc(-c3nnc4n3CCCCC4)c2)cc1	none
COCCCn1c(=N)c(C(=O)NCC2CCCO2)cc2c(=O)n3cccc(C)c3nc21 (stereo not drawn)	none (no result: RmlC RmlD mix)
O=C1C2=C(c3ccccc31)[N+](=O)C1CCCCC1N2[O-] (stereo not drawn)	none
CCOC(=O)C1CCCN(C(=O)CN2C(=O)/C(=C/c3ccc(OC)cc3)Oc3ccccc32)C1 (stereo not drawn)	none (no result: RmlC RmlD mix)
COc1ccc(NC(=O)/C(=C/c2cccnc2)NC(=O)c2cccs2)cc1	YopH inh 53 (no result: RmlC RmlD mix)
Cc1cc(C)n(CC(=O)N2c3ccccc3Sc3ccccc32)n1	none
O=C1CC(N(O)c2ccccc2)C(=O)N1c1cc(Cl)cc(Cl)c1 (stereo not drawn)	none
O=C1C2=C(c3ccccc31)[N+](=O)[C@@H]1CCCC[C@@H]1N2[O-]	YopH inh 58.6
O=C1CCC(=O)N1CC(=O)N1c2ccccc2Sc2ccccc21	YopH inh 53.5
CC1CN(C(=S)NC(=O)C2CCCCC2)CC(C)O1 (stereo not drawn)	none (no result: RmlC RmlD mix)
CCOC(=O)c1cc2c(C)n(-c3ccc(C)cc3)c(C)c2ccc1=O	none
Cn1c(COc2ccccc2)nnc1SCc1nc2ccccc2[nH]1	YopH inh 70.7
O=C(NC(=S)Nc1ccc2c(c1)C(=O)c1ccccc1C2=O)c1ccc(F)cc1	none (no result: RmlC RmlD mix)
CCCC(C)NC(=O)COc1ccc(Sc2ccc(OCC(=O)NC(C)CCC)cc2)cc1 (stereo not drawn)	none (no result: RmlC RmlD mix)
N#CC(C#N)=c1ccc2c(c1)NC1(CCCCC1)N=2	YopH inh 91.8
CCCCNc1cc(NC(C)=O)cc2cc(OC)c(OC)cc12	YopH inh 79.6
COc1ccc(C(=O)Nc2sc3c(c2C(=O)NCc2ccco2)CCCC3)cc1OC	RmlC RmlD mix 146.3
O=C1C(N2CCOCC2)=C(n2nnc3ccccc32)C(=O)c2ccccc21	YopH inh 69
Cc1cc(C)nc(SCC(=O)Oc2ccc3oc(=O)cc(C)c3c2)n1	YopH inh 51
O=C(NC(=S)N1CCN(C(c2ccccc2)c2ccccc2)CC1)c1ccc(S(=O)(=O)N2CCOCC2)cc1	none (no result: RmlC RmlD mix)
CC(C)c1cc(N2CCC(=O)NC2=O)cc(C(=O)O)c1O	none (no result: RmlC RmlD mix)
N=c1c(C(=O)NC2CCCC2)cc2c(=O)n3ccccc3nc2n1CCN1CCOCC1	none
O=C(c1ccco1)N1CCN(CC(=O)N2CCCc3c2c(=O)oc2ccc(O)cc32)CC1	YopH inh 53
CCCCn1c(NC(=O)c2ccccc2)c(C#N)c2nc3ccccc3nc21	YopH inh 60 (no result: RmlC RmlD mix)
O=C(NC1CCCC1)C1CCCN1S(=O)(=O)c1cccc2cccnc12 (stereo not drawn)	none

Screens: PubChem BioAssay, several laboratories
